From PubChem BioAssay (NCI) come the findings set out here.

The panel holds about 79,000 compounds, 15% with a hit somewhere; the sample as a whole holds those more often. Values without a mark were called inactive. Activity calls are given as the source filed them. No stated cut-off is given here; in the data, active means growth inhibition above about 70%; inactive means the rest.

Assay [1] is described as follows: NCI Yeast Anticancer Drug Screen. Data for the rad50 strain (AID 155).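 Further: 0% = growth of vehicle-only cultures of the same strain.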 The conditions noted are these: S. cerevisiae rad50 strain growth inhibition, stronger effect = higher value. The gist of the method:
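Compounds were tested on a yeast strain with an engineered DNA damage repair alteration; the reported value is growth inhibition normalised to vehicle treatment.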

Assay [2] in a line: NCI Yeast Anticancer Drug Screen. Data for the mec2-1 strain (AID 157). The conditions noted are these: S. cerevisiae mec2-1 strain, stronger effect = higher value. The gist of the method: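 mec2-1 yeast strain, carrying an alteration in DNA damage repair or cell cycle control, was exposed to compounds; growth inhibition was measured relative to vehicle-treated controls.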
Assay [3] is described as follows: NCI Yeast Anticancer Drug Screen. Data for the sgs1 mgt1 strain (AID 161).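 Further: 0% = growth of cultures given vehicle only.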 To be noted: S. cerevisiae sgs1 mgt1 strain, stronger effect = higher value. The gist of the method: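 Yeast cells carrying a defined DNA-repair defect were exposed to test compounds. Growth inhibition was measured relative to vehicle-treated controls.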
Assay [4] in a line: NCI Yeast Anticancer Drug Screen. Data for the cln2 rad14 strain (AID 165).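 Further: 0% = growth equal to vehicle treated cultures.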 The conditions noted are these: S. cerevisiae cln2 rad14 strain, stronger effect = higher value. In short, it runs like this:
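Yeast carrying cln2 and rad14 alterations (cell cycle control and DNA damage repair) were exposed to compounds. Growth inhibition was measured against vehicle-treated controls.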

Assay [5] is described as follows: NCI Yeast Anticancer Drug Screen. Data for the bub3 strain (AID 167). The conditions noted are these: S. cerevisiae bub3 mutant strain, stronger effect = higher value. In short, it runs like this:
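Growth of a checkpoint-deficient yeast mutant is measured after compound exposure. Values represent inhibition relative to vehicle.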

Assay [6] can be described thus: NCI Yeast Anticancer Drug Screen. Data for the mlh1 rad18 strain (AID 175). To be noted: S. cerevisiae mlh1 rad18 strain growth inhibition, stronger effect = higher value. The gist of the method: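 Growth inhibition of the yeast strain was measured after compound exposure and expressed relative to vehicle-treated controls. The strain carries defined defects in DNA damage repair.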

The mark [7] stands for this setting: at 5.0 µM (retest, dose inferred, filed as 0.5).
The mark [8] stands for this setting: at 50.0 µM (retest, dose inferred, filed as 5.0).

For `CN(C)C(=S)Oc1ccc(C(C)(C)C)cc1`, the growth inhibition in assay [1] (setting [7]) is -156%; in assay [1] (setting [8]), -68%; in assay [1] (at 50.0 µM), 50.9%; in assay [2] (setting [7]), -53%; in assay [2] (setting [8]), -59%; in assay [2] (at 50.0 µM), -14.4%. For the same molecule, the growth inhibition was -65% in assay [3] (setting [7]); -47% in assay [3] (setting [8]); 40.5% in assay [3] (at 50.0 µM); -72% in assay [4] (setting [7]); -68% in assay [4] (setting [8]); -34.7% in assay [4] (at 50.0 µM). For the same molecule, the growth inhibition in assay [5] (setting [7]) is -65%; in assay [5] (setting [8]), -27%; in assay [5] (at 50.0 µM) it was 60.4%; in assay [6] (setting [7]), -129%; in assay [6] (setting [8]) it was -123%; in assay [6] (at 50.0 µM), 29.1%.

Regarding `CC(C)c1ccc(/C=C(\NC(=O)c2ccccc2)c2nc3ccccc3[nH]2)cc1`, the growth inhibition in assay [1] (setting [7]) was -2%; in assay [1] (setting [8]), 60%; in assay [1] (at 50.0 µM) it was 71.2% (active); in assay [2] (setting [7]) it was -27%; in assay [2] (setting [8]), 53%; in assay [2] (at 50.0 µM) it was 86.1% (active). In addition, the growth inhibition in assay [3] (setting [7]) was -2%; in assay [3] (setting [8]), 67%; in assay [3] (at 50.0 µM), 56.5%; in assay [4] (setting [7]), -7%; in assay [4] (setting [8]), 49%; in assay [4] (at 50.0 µM), 80.4% (active). Further, the growth inhibition is 6% in assay [5] (setting [7]); 71% (active) in assay [5] (setting [8]); 88% (active) in assay [5] (at 50.0 µM); -3% in assay [6] (setting [7]); 62% in assay [6] (setting [8]); 93.3% (active) in assay [6] (at 50.0 µM).

Consider `O=[N+]([O-])c1ccc(NS(=O)(=O)c2ccc(Cl)c(Cl)c2Cl)c([N+](=O)[O-])c1`, for which the growth inhibition is 22% in assay [1] (setting [7]); 18% in assay [1] (setting [8]); 78.2% (active) in assay [1] (at 50.0 µM); 24% in assay [2] (setting [7]); 21% in assay [2] (setting [8]); 42.1% in assay [2] (at 50.0 µM). The growth inhibition in assay [3] (setting [7]) is 31%; in assay [3] (setting [8]) it was 38%; in assay [3] (at 50.0 µM), 81% (active); in assay [4] (setting [7]), 16%; in assay [4] (setting [8]) it was 25%; in assay [4] (at 50.0 µM), 45.1%. For the same molecule, the growth inhibition in assay [5] (setting [7]) was 11%; in assay [5] (setting [8]), 10%; in assay [5] (at 50.0 µM), 7.15%; in assay [6] (setting [7]) it was 22%; in assay [6] (setting [8]), 20%; in assay [6] (at 50.0 µM), 75.2% (active).

With `C1C[OH+]CC[OH+]CCNCC[OH+]CC[OH+]CCN1.[Cl-].[Pt+4]`, the growth inhibition in assay [1] (setting [7]) is 34%; in assay [1] (setting [8]), 34%; in assay [1] (at 50.0 µM), 86.8% (active); in assay [2] (setting [7]), 34%; in assay [2] (setting [8]) it was 34%; in assay [2] (at 50.0 µM), 87.4% (active). Besides, the growth inhibition in assay [3] (setting [7]) was 29%; in assay [3] (setting [8]), 29%; in assay [3] (at 50.0 µM) it was 84.8% (active); in assay [4] (setting [7]), 29%; in assay [4] (setting [8]), 29%; in assay [4] (at 50.0 µM), 87.1% (active). Besides, the growth inhibition in assay [5] (setting [7]) is 10%; in assay [5] (setting [8]) it was 10%; in assay [5] (at 50.0 µM) it was 86.2% (active); in assay [6] (setting [7]), 43%; in assay [6] (setting [8]), 43%; in assay [6] (at 50.0 µM), 84.2% (active).

As to `C#CC(C)(C)OC(C)=O`, the growth inhibition was -2% in assay [1] (setting [7]); 26% in assay [1] (setting [8]); 69.9% in assay [1] (at 50.0 µM); 0% in assay [2] (setting [7]); 0% in assay [2] (setting [8]); 19.2% in assay [2] (at 50.0 µM). Also, the growth inhibition in assay [3] (setting [7]) is -1%; in assay [3] (setting [8]), 5%; in assay [3] (at 50.0 µM) it was 69.5%; in assay [4] (setting [7]), 2%; in assay [4] (setting [8]) it was 0%; in assay [4] (at 50.0 µM), 5.75%. Besides, the growth inhibition in assay [5] (setting [7]) was 1%; in assay [5] (setting [8]), 4%; in assay [5] (at 50.0 µM), 35.6%; in assay [6] (setting [7]), -1%; in assay [6] (setting [8]), 4%; in assay [6] (at 50.0 µM), 76.6% (active).

In the case of `Cc1ccc(Cl)cc1NN`, the growth inhibition was -1% in assay [1] (setting [7]); 95% (active) in assay [1] (setting [8]); 96.5% (active) in assay [1] (at 50.0 µM); 5% in assay [2] (setting [7]); 97% (active) in assay [2] (setting [8]); 99.2% (active) in assay [2] (at 50.0 µM). In addition, the growth inhibition was 2% in assay [3] (setting [7]); 89% (active) in assay [3] (setting [8]); 48.6% in assay [3] (at 50.0 µM); -1% in assay [4] (setting [7]); 94% (active) in assay [4] (setting [8]); 97.6% (active) in assay [4] (at 50.0 µM). In addition, the growth inhibition in assay [5] (setting [7]) was -2%; in assay [5] (setting [8]), 97% (active); in assay [5] (at 50.0 µM), 96.9% (active); in assay [6] (setting [7]), 5%; in assay [6] (setting [8]) it was 96% (active); in assay [6] (at 50.0 µM), 47.6%.

Turning to `CN1C(=S)C(=N)OC1c1ccccc1F` (configuration not stated), the growth inhibition in assay [1] (setting [7]) was 7%; in assay [1] (setting [8]), 91% (active); in assay [1] (at 50.0 µM), 84.3% (active); in assay [2] (setting [7]) it was 16%; in assay [2] (setting [8]) it was 97% (active); in assay [2] (at 50.0 µM) it was 75.3% (active). Moreover, the growth inhibition in assay [3] (setting [7]) was 7%; in assay [3] (setting [8]), 98% (active); in assay [3] (at 50.0 µM), 85.6% (active); in assay [4] (setting [7]), -2%; in assay [4] (setting [8]), 82% (active); in assay [4] (at 50.0 µM), 33.4%. The growth inhibition is 10% in assay [5] (setting [7]); 99% (active) in assay [5] (setting [8]); 89.2% (active) in assay [5] (at 50.0 µM); -13% in assay [6] (setting [7]); 96% (active) in assay [6] (setting [8]); 84.8% (active) in assay [6] (at 50.0 µM).

Turning to `COc1cc(Nc2ccc(O)cc2)c2ncccc2c1`, the growth inhibition in assay [1] (setting [7]) is 34%; in assay [1] (setting [8]), 93% (active); in assay [1] (at 50.0 µM), 94.9% (active); in assay [2] (setting [7]), 18%; in assay [2] (setting [8]) it was 97% (active); in assay [2] (at 50.0 µM), 69.2%. Also, the growth inhibition was 16% in assay [3] (setting [7]); 97% (active) in assay [3] (setting [8]); 94.7% (active) in assay [3] (at 50.0 µM); 5% in assay [4] (setting [7]); 89% (active) in assay [4] (setting [8]); 21.1% in assay [4] (at 50.0 µM). Also, the growth inhibition was 7% in assay [5] (setting [7]); 94% (active) in assay [5] (setting [8]); 45.3% in assay [5] (at 50.0 µM); 33% in assay [6] (setting [7]); 96% (active) in assay [6] (setting [8]); 94.5% (active) in assay [6] (at 50.0 µM).

As to `CCN1/C(=C\c2cc(C)nc(-c3ccccc3)[n+]2C)C=Cc2ccccc21`, the growth inhibition in assay [1] (setting [7]) was 29%; in assay [1] (setting [8]) it was 97% (active); in assay [1] (at 50.0 µM), 98% (active); in assay [2] (setting [7]), 27%; in assay [2] (setting [8]) it was 99% (active); in assay [2] (at 50.0 µM), 98.1% (active). In addition, the growth inhibition was 27% in assay [3] (setting [7]); 99% (active) in assay [3] (setting [8]); 98.7% (active) in assay [3] (at 50.0 µM); 43% in assay [4] (setting [7]); 98% (active) in assay [4] (setting [8]); 98.8% (active) in assay [4] (at 50.0 µM). Besides, the growth inhibition in assay [5] (setting [7]) was 64%; in assay [5] (setting [8]) it was 99% (active); in assay [5] (at 50.0 µM), 98.8% (active); in assay [6] (setting [7]) it was 48%; in assay [6] (setting [8]), 99% (active); in assay [6] (at 50.0 µM), 98.7% (active).
